# Pf Dd2 inh: inhibitors of Plasmodium falciparum Dd2 growth; P. falciparum Dd2 growth, SYBR Green, 72 h; Potency, µM (highest dose often 28.9 µM), for the others: top-dose activity, negative = inhibition, hits mostly inhibitors; 4.3% of 120,000 active; active = well fitted inhibition curve with a large enough effect;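 note: plate controls were DMSO vehicle for no effect and reference drug for full effect; nearly all actives have a fitted effect of over 65% in size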
#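 Infected erythrocytes (Dd2, 0.3% parasitemia, 2.5% hematocrit final) are added to compound in RPMI-1640/Albumax II medium, grown 72 h at 37C in low oxygen, then lysed with saponin/Triton-X containing SYBR Green and read by fluorescence.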
# * = called active by the depositor; i = inactive; [ ] = dose if it differs, or a comment. The entries come from a sample that favours hits as a whole. Potency is the fitted concentration of half-maximal effect.
SMILES,Pf Dd2 inh
O=C1NCCOCCCN(C(=O)c2nccc3ccccc23)[C@H]2CCCC[C@@H]12,i
CN1CC2(CCN(C(=O)CC3CCCCC3)CC2)CC1C(=O)N1CCOCC1 (stereo not drawn),-2%
COC(=O)c1ccc2nc(C[C@@H]3C[C@@H](C(C)C)[C@H](CNCc4ccc(NC(C)=O)cc4)C=C3C)[nH]c2c1,-7%
Cc1ccc(N2C(=O)CSC23C(=O)N(CC(=O)NCCc2ccccc2)c2ccccc23)cc1 (stereo not drawn),-15%
COc1ccccc1CNC[C@H]1O[C@@H]2C[C@@H](CC(=O)N3CCOCC3)O[C@@H]2[C@@H]1O,21%[44.1 µM]
CCc1ccc(Nc2nc(-c3ccccc3F)no2)cc1,i
O=C(c1ccc(F)cc1)N1CCC2(CC1)CC(N(Cc1ccccc1)C1CC1)CCO2 (stereo not drawn),-10%
COc1cc(OC)c(NC(=O)COc2ccccc2-c2nnc(-c3ccccc3)o2)cc1Cl,12%
Cc1ccc(CSc2cn(CC(=O)N3CCCCC3)c3ccccc23)cc1,-19%
Cc1cc(-c2ccccc2)nc(CN2CC[C@@](O)(C3CCC3)[C@H](C)C2)n1,10µM*
Cc1cnc(C2CC2)n1CCNC(=O)c1cncn1C,1%
CC(C)(C)c1coc([C@@H]2COCCN2Cc2ccccc2F)n1,i
COC(=O)c1c(NC(=O)COc2ccc(Cl)cc2C)sc2c1CCCCC2,19%
CCc1cccc(NC(=O)Cn2cc(C(=O)c3ccncc3)c(=O)c3cc(C)c(C)cc32)c1,10µM*
Cc1nc2c(C(=O)NCCc3ccc(Cl)cc3)cnn2c(C)c1Cc1ccc(F)cc1,-17%
O=[S+]([O-])(c1cccs1)N1CCCN(c2nc3ncccc3o2)CC1,-27%
O=C(O)C1=NOC2CN([S+](=O)([O-])C3CCCC3)CC12 (stereo not drawn),23%[44.1 µM]
CCOCCn1cnc(-c2ccccc2)c1-c1ccccc1OCC(N)=O,-16%
COc1ccc(N2CCN(C(=O)c3ccc4c(c3)N(Cc3cccc(Cl)c3)C(=O)c3ccccc3S4(=O)=O)CC2)cc1,-5%
Cn1c(C(=O)N2CCc3c(n(Cc4cccnc4)n(-c4ccccc4)c3=O)C2)cc2ccccc21,-25%
CCOc1ccc(NC(=O)N2CCc3cc(OC)c(OC)cc3C2CNC(C)=O)cc1 (stereo not drawn),i
COCc1nc(C2CCCN(C(=O)c3ccc(C)cc3)C2)no1 (stereo not drawn),39%
Cc1ccc(Cl)cc1N1CCN(c2nc3ccc(C(=O)c4ccccc4)cc3n3cnnc23)CC1,-4%
COc1ccc(-c2cc(C[C@H]3CNCC[C@H]3CC(=O)N3CCC(Cc4ccccc4)CC3)no2)cc1,7.9µM*
O=C(c1cccnc1CCC1COc2ccccc2O1)N1CCCC1 (stereo not drawn),-12%
SMILES,Pf Dd2 inh
C#CCN(C)Cc1nc(C2(O)CCN(C)CC2)cs1,1%[44.1 µM]
CC(=O)N1Cc2ccccc2NC(=O)C12CCNCC2,20%
O=C1NC2(CCN(Cc3ccccc3)C2)COc2ccccc21 (stereo not drawn),10µM*
CCOC(=O)c1c(NC(=O)COc2ccc(Cl)cc2C)sc2c1CCCCC2,-7%
CCOc1ccc(OCC)c(NC(=O)C2CCCN(S(=O)(=O)c3ccc(C)cc3)C2)c1 (stereo not drawn),i
Cc1ccc2c(CNCC(C)c3ccccc3)c(C(=O)O)n(Cc3ccccc3C)c2c1 (stereo not drawn),i
COc1ncccc1-c1cc2c(nc1-c1ccccc1)nc(C(=O)NCCN(C)C)n2C,i
NCc1cccc(-c2ccc(F)cc2F)c1,13µM*
Cc1ccc(-n2c(/C=C/c3ccc(Br)s3)nc3ccccc3c2=O)cc1,10%
CC(C)(C)C(=O)N1CCC2(CC1)C(=O)N(CC(=O)Nc1cccc(Cl)c1)CN2c1ccccc1,4µM*
CS(=O)(=O)N1C[C@@H](C(=O)Nc2ccc(N3CCOCC3)cc2)[C@H](c2ccncc2)C1,10%
Cc1cc(N2CCC(C(=O)NCCC(C)C)CC2)n2nc(C)c(-c3ccc(Cl)cc3)c2n1,59%
C=CCN1CCN(C(=O)C2(CCO)CC23CCOCC3)CC1 (stereo not drawn),-1%
Cc1cc(NC(=O)CSc2nc3c([nH]c4ccccc43)c(=O)n2-c2ccccc2)no1,-26%
O=C1NCc2ccccc2CC12CCN(Cc1c(Cl)cncc1Cl)C2 (stereo not drawn),-6%
O=C(c1nc(-c2cccc(C(F)(F)F)c2)c2ccccn12)N1CCN(c2ncccn2)CC1,-2%
COc1cccc(-c2noc(-c3ccc(NCCCSC)nc3)n2)c1OC,i
O=C(N[C@H]1[C@H](O)[C@H](O)C[C@@H]1c1cccnc1)c1ccccc1,-16%[44.1 µM]
COc1ccc(N2CCN(CC(O)COc3ccc(C(C)(C)C)cc3)CC2)cc1 (stereo not drawn),-6%
CCC1=Nc2cc(C(=O)NC3CCCC3)ccc2Sc2ccc(Cl)cc21,4.5µM*
N#Cc1cccc(C(=O)N2CCCCCCNC(=O)[C@@H]3CCCC[C@@H]32)c1,23%
COCC1CN(S(=O)(=O)c2cccs2)CC12CCNCC2 (stereo not drawn),30%
O=[N+]([O-])c1cccc(-c2noc([C@@H]3Cc4nc[nH]c4CN3Cc3cccs3)n2)c1,-16%[44.1 µM]
COCCNS(=O)(=O)c1cccc2c1CN(C(=O)CCn1cncn1)CC2,-10%
CCc1ccc(C(=O)c2cn(CC(=O)Nc3ccc(F)c(F)c3)c3cc(OC)c(OC)cc3c2=O)cc1,i
SMILES,Pf Dd2 inh
CC(=O)N1CC(CO)C2(CCN(Cc3c[nH]c4ccccc34)CC2)C1 (stereo not drawn),46%
CCc1ccc(NC(=O)c2ccc3c(c2)N(CC)C2CCCCCN2C3=O)cc1 (stereo not drawn),-8%
Cc1ccc(C(=O)Nc2ccc3c(N4CCCCC4)ncnc3c2)cc1F,6.3µM*
O=C(NCc1ccccn1)c1ccc2c(c1)n(Cc1cccc(F)c1)c(=O)c1ccnn12,5µM*
NC(=O)[C@@H]1CCCN1CC[C@H]1CN(C(=O)C2CCCCC2)CC[C@H]1CC(=O)O,31%[44.1 µM]
CCNC(=O)N1CCC(Cc2ncc(C)n2C2CC2)C1 (stereo not drawn),-6%
COc1ccc(-c2noc(C(=O)NC3CCC3)c2[C@H](C)O)cc1,-8%[44.1 µM]
CC(=O)N1CCC(C2CCN(C(=O)NCCc3ccccc3)C2)CC1 (stereo not drawn),-25%
CC(C)(CC(=O)O)CC(=O)N1C[C@@H]2C[C@H](C1)c1ccc(-c3cc4ccccc4s3)c(=O)n1C2,i
COc1cccc(C2NC(=O)c3n[nH]c(-c4cccs4)c32)c1 (stereo not drawn),-14%
O=C(CN1CC2CC(C1)[C@H]1CCCC(=O)N1C2)NCc1ccccc1F (stereo partly drawn),-12%
Cc1ccc(C)c(S(=O)(=O)c2nnn3c2nc(N2CCN(C)CC2)c2sccc23)c1,8.9µM*
OCc1ccc(CN2Cc3[nH]cnc3C[C@H]2c2nc(-c3ccncc3)no2)o1,14µM*
Cc1nn(C(=O)CCCC(=O)N2CCC(Cc3nncn3C(C)C)CC2)c2ccccc12,-10%
Fc1ccc(Nc2nc(-c3ccccc3)no2)cc1,i
COc1ccc(CC(=O)N2[C@@H]3CC[C@H]2CC(NC(=O)c2ccc(F)cc2)C3)cc1OC (stereo partly drawn),i
CCC(=O)Nc1cccc(C2OC(=O)N(Cc3ccc(C)cc3)C2C(=O)NCCOC)c1 (stereo not drawn),i
CC(C)OCCCNC(=O)C1Cn2cccc2C(=O)N1Cc1ccccc1 (stereo not drawn),9%
COc1cccc(NC(=O)c2sc3nc(C)c(C(=O)Nc4ccc(C)cc4C)c(-c4ccc(C)o4)c3c2N)c1,11µM*
COC(=O)[C@@H]1Cc2c([nH]c3ccccc23)[C@H]2C[C@H](NCc3cccs3)C[C@@H](c3ccccc3)N21,7.9µM*
C=CCn1cc2c3c(cccc31)[C@H](CC(C)C)N[C@H](C(=O)NCc1ccccc1)C2,7.1µM*
CCc1cc(=O)n(CC(=O)Nc2ccccc2C)c(-c2ccccc2)n1,10µM*

# From PubChem
